The list is not random: actives were taken first. Their share in the collection is about 6.5%.
HCMV antiviral: inhibitors of human cytomegalovirus. HFF cells, HCMV-luciferase reporter, 72 h; hits give low values. activity change, negative = inhibition, % at 57.5 µM. AID 1259415. 410,000 compounds, 4.5% hits; in the data active means activity change below about -60%; inconclusive means no clear call, values can overlap the other calls; inactive means above about -39%
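Human foreskin fibroblasts infected with luciferase-reporter HCMV at MOI 1 PFU/cell, compounds at two doses. Luciferase measured 72 h post infection; normalized to buffer-only basal and Salinomycin (10uM) controls.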
MARV entry inh: Marburg virus entry inhibition; Marburg virus pseudotyped entry inhibition, cell reporter; Potency, µM (doses to about 37.8 µM), inactives show at the highest dose activity change, negative = inhibition, usual class: inhibitors; 300,000 compounds, 1.8% hits; AID 540276; calls by dose curve; tested in HEK293 cells; further: potency means the concentration at half of the fitted maximal effect
Vaccinia Venus: vaccinia inhibition (Venus reporter); 330,000 compounds, 0.46% hits; Potency, µM (titrated, usually from 36.5 µM), inactives show top-dose activity change, negative = inhibition, actives largely listed as inhibitors; AID 720580; Vaccinia virus Venus reporter expression, fluorescence; calls by dose curve; tested in A549 cells; further: potency means the concentration at half of the fitted maximal effect; nearly all actives have a fitted effect of over 30% in size
Lassa entry inh: inhibitors of Lassa virus binding or cell entry | Lassa virus pseudotype entry inhibition, cell reporter | Potency, µM (highest dose often 37.9 µM), for inactives: at the highest dose activity change, negative = inhibition, hits mostly inhibitors | 300,000 compounds, 1.2% hits; calls by dose curve; tested in HEK293 cells; further: potency means the concentration at half of the fitted maximal effect; nearly all actives have a fitted effect of over 50% in size
Vaccinia mCherry: vaccinia inhibition (mCherry reporter); Vaccinia virus mCherry reporter infection, fluorescence; Potency, µM (series often up to 36.5 µM), for the others: top-dose activity change, negative = inhibition, hits mostly inhibitors; 310,000 compounds, 0.63% hits; calls by dose curve; tested in A549 cells; further: potency means the concentration at half of the fitted maximal effect; nearly all actives have a fitted effect of over 35% in size
FMDV inh: foot and mouth disease virus antiviral activity; AID 1159524; FMDV antiviral cell-based qHTS; 410,000 compounds, 1.2% hits; Potency, µM (titrated, usually from 57.9 µM), for the others: at the highest dose activity change, negative = inhibition, hits mostly inhibitors; calls by dose curve; tested in HEK293T cells; further: read-out not given here; potency means the concentration at half of the fitted maximal effect; nearly all actives have a fitted effect of over 45% in size
Starred values were filed as active, the others as inactive; i = inactive; u = inconclusive; x = no result given; [ ] = dose if it differs, or a comment. On the % scale 0 is the no-effect control and ±100 the full control effect.

SMILES | HCMV antiviral | MARV entry inh | Vaccinia Venus | Lassa entry inh | Vaccinia mCherry | FMDV inh
CCOC(=O)c1c(NC(=O)CSc2ncccn2)sc2c1CCN(Cc1ccccc1)C2 | 29 | 16µM* | x | u | x | u
COc1cc(C(O)c2nc(-c3cc4ccccc4o3)cs2)ccc1F (stereo not given) | -77* | x | -17% | x | i | -8%
Cc1cccc(C)c1Nc1sc(C(=O)c2ccccc2)c(N)c1S(=O)(=O)c1ccccc1 | -62* | x | -22% | u | -30% | -18%
Cc1ccc(/C=N/Nc2ccc(C(=O)O)cc2)o1 | 92 | -16% | x | -3% | x | -2%
Cc1ccc(-c2nn(C)c(=O)c3ccccc23)cc1CNC(=O)/C=C/c1ccccc1 | -14 | u | -17% | 21µM* | -14% | -25%
O=C(CSc1cn(CCNC(=O)c2cccc(C(F)(F)F)c2)c2ccccc12)Nc1ccc2c(c1)OCCO2 | -83* | u | u | u | u | 25µM*
Cc1oc2ccc(O)c(CN3CCOCC3)c2c1C(=O)c1ccc(Cl)cc1 | -35 | u | x | u | x | u
OC[C@H]1O[C@@H](n2cnc3cncnc32)[C@H](O)[C@@H]1O | x | u | u | u | 13µM* | -25%
COc1ccc(NC(=O)C2COc3ccccc3C2)cc1Cl (stereo not given) | 5 | x | -15% | 4%[46.1 µM] | -24% | -3%
Cc1ccc(CNC(=O)COC(=O)c2cc3c(s2)CCC(C)C3)cc1 (stereo not given) | -21 | u | -9% | 7.9µM* | -12% | 1%
Cc1noc(C)c1S(=O)(=O)N(C)C[C@@H]1OCc2cnnn2CCCC(=O)N([C@@H](C)CO)C[C@@H]1C | -10 | x | x | x | x | x
O=S(=O)(c1ccccc1)c1nc(NCc2ccccc2)sc1Cl | -70* | -36% | 1% | -21% | -13% | 10%
CCCCC(=O)NC(c1ccc(N(C)C)cc1)c1ccc2cccnc2c1O (stereo not given) | -102* | u | -27% | u | 1.3µM* | 10%
COCCN1C(=O)CS/C1=C(/C#N)C(=O)NCc1ccco1 | -84* | -14%[46.1 µM] | 59% | -7%[46.1 µM] | 15% | 4%
CCCCOC(=O)/C=C\C(=O)NC(N)=O | 112 | u | -4% | u | u | 28µM*
COc1ccc(C#Cc2cnc(Cl)c3cncnc23)cc1OC | x | x | -15% | x | -5% | x
COc1ccc(C(=O)NCCn2cc(SCc3ccc(C(F)(F)F)cc3)c3ccccc32)cc1OC | -62* | u | u | -12%[46.1 µM] | u | 22µM*
CCOC(=O)c1sc2nc(C)nc(NCc3ccccc3OC)c2c1C | -73* | u | -5% | -14%[46.1 µM] | i | u
Cc1csc(NC(=O)CSc2nc3ccccc3c(=O)[nH]2)n1 | 53 | 4.6µM* | -8% | u | -7% | -13%
COc1cc2nc(N(C)C)c(CNC3CCOC(C)(C)C3)cc2c(OC)c1OC (stereo not given) | x | x | 13% | x | -4% | -12%
CN1CCN(c2ncc3nc(-c4cccc(C#N)c4)c(=O)n(C)c3n2)CC1 | x | x | x | x | x | 1%
Oc1c(N=Nc2ccc(F)cc2)ccc2ccccc12 | 97 | u | 8% | u | u | 14µM*
COc1ccc2cc(C(=O)O)ccc2c1 | 90 | 13% | x | 7% | x | 11%
O=C(CNC(=O)C12CC3CC(CC(C3)C1)C2)N1CCN(S(=O)(=O)/C=C/c2ccccc2)CC1 | -72* | -17% | -10% | u | -9% | 40µM*
O=C(COc1ccc2ccccc2c1)Nc1ccc(O)c(-c2nc3ccccc3o2)c1 | x | x | -18% | x | 0% | x
SMILES | HCMV antiviral | MARV entry inh | Vaccinia Venus | Lassa entry inh | Vaccinia mCherry | FMDV inh
CCCCSCCCNC(=O)c1cn(CC)c2ccc(S(=O)(=O)N(C)C3CCCCC3)cc2c1=O | -3 | -20%[46.1 µM] | -18% | 1%[46.1 µM] | -26% | 12%
CCC[C@H](C)n1[nH]c(=O)cc1N | x | 30% | x | x | x | x
O=C(NC(c1ccc(-c2ccccc2)cc1)c1cnccn1)C1CCN(Cc2ccc(Cl)c(Cl)c2)CC1 (stereo not given) | 18 | x | -20% | x | 4% | -10%
CNC(=S)N/N=C(\C)c1ccc2c(c1)OCO2 | -104* | x | -5% | x | -3% | 0%
CC1(C(=O)NCc2cccnc2)CCC(=O)N1CCc1ccccc1 (stereo not given) | -97* | x | -2% | x | -8% | -14%
CCOC(=O)C(=O)Nc1c(C(=O)Nc2cccc(F)c2)oc2ccccc12 | 75 | 1%[46.1 µM] | -6% | 14%[46.1 µM] | -17% | 0%
CCOc1ccc(S(=O)(=O)N2CCCC(C(=O)N3CCN(c4ccccc4)CC3)C2)cc1 (stereo not given) | -39 | u | -28% | u | -20% | 28µM*
Cc1ccc(CCNC(=O)c2c(C)oc3ncn(CC(C)C)c(=O)c23)cc1 | 12 | x | -10% | -12%[46.1 µM] | -17% | -6%
Cc1cc(Cl)ccc1OCC(=O)Nc1ccncc1 | -60* | x | x | x | x | -20%
Cc1nn(Cc2ccc(Cl)cc2)c(C)c1NC(=O)c1cc(C(C)C)on1 | u | u | -2% | -28%[46.1 µM] | -27% | u
COc1ccccc1-n1cnnc1SCC(=O)NC1CCCCC1 | -83* | x | x | x | x | -9%
CC(=O)c1ccc(OCC(O)COc2ccc(C(C)=O)cc2)cc1 | -31 | 1% | 6% | 7% | -17% | x
Cc1ccc2nsnc2c1S(=O)(=O)N(Cc1ccco1)Cc1cc2ccc(C)c(C)c2[nH]c1=O | -85* | 1.6µM* | -6% | u | -12% | -21%
O=C(CCN1C(=O)/C(=C/C=C/c2ccccc2)SC1=S)Nc1ccccn1 | -65* | -29% | -3% | u | i | -11%
CC(C)(C)c1csc(NC(=O)c2cccnc2)n1 | -31 | x | x | x | x | -4%
COC(=O)Cc1nnn2c1CC(OC)c1cc(Br)ccc1-2 (stereo not given) | -31 | x | x | x | x | x
COc1ccc(OC)c(-n2cnc3cc(C(=O)NCCc4ccccc4)ccc32)c1 | 22 | x | -13% | 7%[46.1 µM] | -3% | 32%
Cc1csc(NC(=O)CSc2ncc(-c3ccccc3)[nH]2)n1 | -98* | -3% | -3% | 3% | i | 2%
O=C1c2ccccc2NC(c2ccccc2OCc2ccccc2)N1Cc1ccco1 (stereo not given) | x | x | -6% | x | 6% | x
Cc1onc(-c2ccccc2)c1C(=O)N1CCCC(C)(C(=O)NS(=O)(=O)C2CC2)C1 (stereo not given) | 0 | x | 28% | x | 12% | -22%
CN(C)CCCN(C(=O)c1ccc2c(c1)CCCC2)c1nc2c(F)cccc2s1 | -35 | -18% | -20% | u | -30% | -7%

Assay outcomes: PubChem BioAssay, National Center for Advancing Translational Sciences (NCATS)
